Assay outcomes: PubChem, National Center for Advancing Translational Sciences (NCATS)
Most compounds without a hit are left out; they make up all but 0.49% or so of the library.
EPAC1 antagonist – blocks human EPAC1 exchange factor | EPAC1 GEF assay, Rap1b-BODIPY-GDP exchange fluorescence | Potency, µM (doses to about 115 µM), usual class: inhibitors | actives 0.14% (n = 360,000); note: nearly all actives have a fitted effect of over 50% in size
EPAC2 ag – EPAC2 (human) agonism; Q8WZA2; EPAC2 activation, biochemical qHTS; response scale: 100% = 6.5 mM cAMP response; Potency, µM (highest dose often 154 µM), most hits filed as activators; actives 0.079% (n = 360,000); note: nearly all actives have a fitted effect of over 50% in size
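qHTS, titration series. 100 nM EPAC2 / 250 nM Rap1B-BODIPY-GDP / 50 uM GDP; RT; ex 480/em 540 nm, 5-min reads to 30 min. Norm. to 6.5 mM cAMP = activation.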
EPAC1 agonist – agonists of human EPAC1. AID 720707. Potency, µM (series often up to 154 µM), usual class: activators. O95398. EPAC1 agonist qHTS, biochemical assay; response scale: 100% = response to 6.5 mM cAMP. actives 0.073% (n = 360,000); note: nearly all actives have a fitted effect of over 60% in size
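Read-out is the fluorescence drop as BODIPY-GDP leaves Rap1B (480 nm excitation, 540 nm emission), recorded every 5 minutes over 30 minutes. Reactions held 100 nM EPAC1, 250 nM Rap1B–BODIPY-GDP and 50 uM GDP, with 6.5 mM cAMP setting full activation.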
USP1 inh – inhibitors of human USP1/UAF1 deubiquitinase; O94782; recombinant USP1/UAF1, Ub-Rhodamine cleavage fluorescence; Potency, µM (highest dose often 57.1 µM), actives largely listed as inhibitors; actives 0.23% (n = 390,000); AID 743255; note: nearly all actives have a fitted effect of over 60% in size
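High-throughput fluorogenic screen: 1nM USP1/UAF1 complex, Ub-Rho substrate 150nM final, 50mM HEPES pH 7.8 with 0.5mM EDTA, 0.1 mg/ml BSA, 1mM TCEP and 0.01% Tween-20.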
EPAC2 antag – antagonists of human EPAC2; Q8WZA2; EPAC2 GEF exchange of Rap1B-BODIPY-GDP, fluorescence; actives 0.18% (n = 360,000); AID 720708; Potency, µM (titrated, usually from 114 µM), hits mostly inhibitors; note: nearly all actives have a fitted effect of over 45% in size
A number is an active result; . = inactive; ? = inconclusive; / = no result given. Calls come from the whole dose curve; as a rule, active = well fitted curve in the direction sought with a large enough effect; inconclusive = small, poorly fitted or top-dose-only effect, or another doubt; inactive = no such curve, though single readings can be large; an effect the other way counts as inactive or inconclusive.

SMILES | EPAC1 antagonist | EPAC2 ag | EPAC1 agonist | USP1 inh | EPAC2 antag
COC1C(C)OC(OC2CC(C)(O)Cc3cc4c(c(O)c32)C(=O)c2c(O)cc3c(c2C4=O)OC2OC3(C)C(O)C(N(C)C)C2O)C(OC)C1(C)OC (stereo unspecified) | . | . | 100µM | ? | .
CC[C@H](C)/C=C(C)/C=C/C1=CC2=C(Cl)C(=O)[C@](C)(OC(C)=O)C(=O)C2=CO1 | ? | . | . | 25µM | 8.9µM
CCN1C(=O)NC(=O)/C(=C/c2cc(C)n(-c3sc(C)c(C)c3C#N)c2C)C1=O | . | . | . | . | .
Oc1c(Cl)c(Cl)c(Cl)c(Cl)c1Cl | . | . | . | . | 10µM
CCOC(=O)C1CCCN(c2ccc([N+](=O)[O-])c3nonc23)C1 (stereo unspecified) | . | 100µM | 89µM | 25µM | .
CCOC(=O)c1cc(CC)sc1/N=C/c1c(O)[nH]c(=S)[nH]c1=O | . | 63µM | . | ? | .
C[C@@H]1C(=O)O[C@H]2CC34[C@H]5C[C@@H](C(C)(C)C)[C@]36[C@@H](OC(=O)[C@@H]6O)O[C@@]4(C(=O)O5)[C@]21O (stereo partly specified) | . | . | . | . | .
COc1ccc(/C=C2/C(=O)N(Cc3ccco3)C(=O)N(C(C)C)C2=O)cc1 | 32µM | . | . | ? | .
O=C1NC(=O)N(Cc2ccc(F)cc2)C(=O)/C1=C\c1ccc(N2CCCC2)cc1 | . | . | . | . | .
COc1cc(/C=C/c2nc3ccccc3c(=O)n2-c2ccc(Br)c(C)c2)ccc1O | / | / | / | . | /
CCOc1cccc(N2C(=O)/C(=C/c3ccco3)C(=O)NC2=S)c1 | ? | . | . | . | .
O=C(C[C@H]1C=C[C@H](NC(=O)Nc2ccccc2F)[C@@H](CO)O1)NCc1ccc(-c2ccccc2)cc1 | . | . | . | / | ?
O=C1NC(=O)N(Cc2ccco2)C(=O)/C1=C\c1cccn1CCOc1ccc(Cl)cc1 | 50µM | . | . | . | .
CCn1c(O)c(C=Nc2ccc(N3CCOCC3)cc2)c(=O)n(CC)c1=S | . | 100µM | . | 18µM | .
CN1Cc2c(c(C#N)c(N)n(C)c2=S)CC1(C)C | . | ? | ? | 28µM | .
COc1ccc(N2C(=O)/C(=C/C=C/c3ccccc3[N+](=O)[O-])C(=O)NC2=S)cc1 | 45µM | . | . | ? | .
Cc1cc(OCC(=O)N2CCN(CCc3ccccn3)CC2)cc(C)c1Cl | / | / | / | . | /
S=C(Nc1ccccc1)Nc1ccccn1 | . | . | 89µM | . | .
CCCCCn1c(N)c(C(=O)NCCN2CCOCC2)c2nc3ccccc3nc21 | . | . | . | . | .
CC(C)(C)c1csc(NC(=O)Nc2ccccc2)n1 | ? | . | . | . | .
Cc1ccc(N2C(=O)NC(=O)/C(=C\c3cc(C)n(-c4sc5c(c4C#N)CCCC5)c3C)C2=O)cc1 | 18µM | . | . | 28µM | ?
O=C1NC(=O)N(c2ccccc2F)C(=O)/C1=C/c1ccc(Sc2nc3ccccc3[nH]2)o1 | 25µM | . | . | . | .
COc1cccc(N2C(=O)NC(=O)/C(=C/c3ccc([N+](=O)[O-])s3)C2=O)c1 | ? | . | . | ? | .
O=Nc1c(-c2ccccc2)n(O)[n+]([O-])c1-c1ccccc1 | . | . | . | ? | .
CCc1ccc(-n2nc(C)c3c2NC(=O)CSC3c2ccc(OC)cc2OC)cc1 (stereo unspecified) | / | / | / | . | /
SMILES | EPAC1 antagonist | EPAC2 ag | EPAC1 agonist | USP1 inh | EPAC2 antag
COc1ccc(C)cc1NC(=O)c1cccn(Cc2cccc([N+](=O)[O-])c2)c1=O | / | / | / | . | /
CCCNC(=O)c1c(N)n(CC2CCCO2)c2nc3ccccc3nc12 (stereo unspecified) | . | . | . | ? | .
CCN(CC)c1ccc(N=Cc2c(O)n(-c3ccccc3)c(=O)[nH]c2=O)cc1 | . | . | . | ? | .
O=C1NC(=O)N(c2ccccc2)C(=O)/C1=C/c1ccc(Sc2ccccc2)o1 | . | . | . | . | .
CCOc1ccc(CN(CCc2ccc3c(c2)OCO3)Cc2cc(OC)ccc2O)cc1 | / | / | / | . | /
C=CC[C@@H](CC(=O)N(CCO)Cc1ccccc1)C(=O)NC[C@@H](OC(=O)[C@@H](CC=C)CC(=O)OC(C)(C)C)c1ccccc1 | . | . | . | . | .
COc1ccc(CN2C(=O)NC(=O)/C(=C/c3ccc([N+](=O)[O-])s3)C2=O)cc1 | 40µM | . | . | 35µM | .
C[C@H]1CN([C@@H](C)CO)C(=O)c2cccc(NC(=O)c3ccc(-c4nccs4)cc3)c2O[C@@H]1CN(C)C(=O)Nc1cccc2ccccc12 | . | . | . | . | .
O=C1NC(=O)N(Cc2ccco2)C(=O)/C1=C/c1ccc(-c2cccc([N+](=O)[O-])c2)o1 | 50.1µM | . | . | ? | .
